Compound activity deposited in PubChem by several laboratories.
Anthrax LF prot: inhibitors of Bacillus anthracis lethal factor protease; P15917; multiplex microsphere protease cleavage assay, LF; inhibition, % at 10 µM; hit rate 0.12% among 360,000; note: plate controls were buffer without enzyme for full effect and enzyme alone for no effect
BoNT-A LC inh2: blocks Botulinum neurotoxin A light chain protease; multiplex microsphere protease substrate cleavage, flow cytometry; inhibition, % at 10 µM; hit rate 0.17% among 360,000; AID 588499; note: plate controls were buffer without enzyme for full effect and enzyme alone for no effect
BoNT-F LC inh: inhibitors of Botulinum neurotoxin F light chain protease; Multiplex microsphere protease cleavage assay, flow cytometry; hit rate 0.22% among 360,000; inhibition, % at 10 µM; AID 588497; in the data active = inhibition above about 35%, passing the limit was not always enough; inconclusive = no clear call, values can overlap the other calls; note: plate controls were buffer without enzyme for full effect and enzyme alone for no effect
SARS 3CLpro inh: SARS-CoV 3CLpro protease inhibition. P0C6X7. recombinant SARS-CoV 3CLpro, quenched FRET peptide cleavage. inhibition, % at 6 µM. hit rate 0.14% among 290,000. AID 1706; in the data active = inhibition above about 12%
VHR inh abs: DUSP3 (human) phosphatase inhibition; P51452; recombinant VHR phosphatase, pNPP absorbance; AID 1654; hit rate 0.52% among 290,000; inhibition, % at 13.3 µM; in the data active = inhibition above about 50%
Target sequence (P51452 whole entry, looked up): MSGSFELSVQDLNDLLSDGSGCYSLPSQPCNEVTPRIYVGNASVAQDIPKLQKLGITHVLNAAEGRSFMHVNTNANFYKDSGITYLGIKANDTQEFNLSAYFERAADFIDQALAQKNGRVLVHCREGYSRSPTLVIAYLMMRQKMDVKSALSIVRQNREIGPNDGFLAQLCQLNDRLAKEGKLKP
Autofluor counter: counter-screen for toxin protease inhibitors: compound fluorescence; compound autofluorescence counterscreen, microsphere flow cytometry; active compounds read high; fluorescence intensity (no concentration beside the values); hit rate 3.1% among 360,000; AID 624483; in the data active = fluorescence intensity above about 16000; inconclusive = no clear call, values can overlap the other calls
* hit, by the source's call; ? = inconclusive; . = no result given. Hits are enriched below; roughly 3.9% of the tested compounds scored in any of these assays. Cut-off read from the data, not from the text of the source, unless noted: active = inhibition above about 30%; inconclusive = no clear call, values can overlap the other calls; inactive = below that.

SMILES | Anthrax LF prot | BoNT-A LC inh2 | BoNT-F LC inh | SARS 3CLpro inh | VHR inh abs | Autofluor counter
O=C(Cn1nc(-c2ccc(Cl)cc2)ccc1=O)NCC1COCCO1 (stereo not drawn) | 0 | -1 | -9 | -5 | 52* | 5327
COc1ccc(C(=O)OCC[N+]2(C)CCOCC2)cc1 | -4 | 0 | -4 | -2 | 53* | 4605
COCCOC(=O)c1c(C)oc2ccc(OCc3ccccc3)cc12 | -2 | 0 | -6 | -2 | -17 | 1911
COc1ccc(CCNS(=O)(=O)c2cccc(C)c2)cc1OC | -2 | -2 | -4 | 1 | 35 | 20544*
N#CCCn1cc(C(N)=O)c(-c2ccc3ccccc3c2)n1 | 19 | 1 | -28 | 3 | 5 | 3976
Cc1ccccc1NC(=O)Cn1cccc1 | -2 | 0 | -1 | 0 | 23 | 10489
CCOC(=O)C(CC)Sc1ncnc2nc[nH]c12 (stereo not drawn) | -1 | 0 | 5 | 5 | 22 | 3814
O=C(Nc1ccc(F)cc1)NC1(C(=O)NCc2ccco2)CCCCC1 | -6 | 0 | -2 | 7 | 30 | 16458*
Cc1cc(=O)[nH]c(SCCOc2ccc(OC(C)C)cc2)n1 | 5 | 0 | -14 | 4 | -1 | 4312
COc1cc(CNn2nnnc2N)cc(Br)c1OCC(=O)NC(C)(C)C | 3 | -1 | -8 | 5 | 32 | 5781
O=C(CN1CCN(Cc2ccccc2)CC1)c1ccc(Br)cc1 | 4 | 0 | -5 | 3 | 15 | 21164*
CSc1nc2ccc(NS(=O)(=O)c3ccc(Cl)s3)cc2s1 | 1 | 0 | 0 | 7 | 11 | 4394
O=C(COc1ccc(Cl)cc1Cl)NC(=O)N1CCOCC1 | 0 | -2 | -1 | -2 | -5 | 16969*
COc1ccc2c(C)cc(SCc3c(C)noc3C)nc2c1 | -2 | 4 | 2 | -1 | 7 | 22377*
Cc1cccc2c1c(N=NC(N)=S)c(O)n2C1OC(CO)C(O)C(O)C1O (stereo not drawn) | -15 | -4 | -18 | 1 | -6 | 3922
CCC(=NCc1cccnc1)c1c(O)n(-c2ccccc2C)c(=O)[nH]c1=O | 10 | 3 | ? | -7 | 5 | 3658
CCc1c(C#N)c(N)nc(SCC(=O)OCc2ccccc2)c1C#N | -6 | -3 | -6 | 3 | 17 | 17979*
Cn1c2ccc(F)cc2c2ncn(Cc3ccco3)c(=O)c21 | -2 | -2 | -7 | 1 | -14 | 23973*
O=C(Nc1ccccc1F)c1ccc(C(=O)c2ccccc2)cc1 | 1 | 1 | -3 | 0 | 18 | 5233
O=C(NCCc1ccccc1)c1nc2ncccn2n1 | -1 | 0 | 3 | -2 | 18 | 7988
COc1ccccc1C(=O)NCCC(=O)NNC(=O)Cn1ccc(C(F)(F)F)n1 | 0 | 1 | ? | . | . | ?
COCC(=O)N(Cc1cc2ccc(C)c(C)c2n2nnnc12)C1CCCC1 | -2 | 0 | 0 | 2 | 54* | 3315
COc1ccccc1NC(=O)C1CCN(C(=O)c2ccco2)CC1 | 1 | -4 | 0 | 3 | -29 | 3368
COCC(C)N1CCC(n2nccc2NC(=O)CCCc2ccccc2)CC1 (stereo not drawn) | -1 | 0 | 6 | -2 | 15 | 5823
Cc1c(-c2ccccc2)nc(N)c(C#N)c1-c1ccco1 | 0 | 0 | -2 | -1 | 4 | 20557*
SMILES | Anthrax LF prot | BoNT-A LC inh2 | BoNT-F LC inh | SARS 3CLpro inh | VHR inh abs | Autofluor counter
O=C(Nc1scc(-c2ccccc2)c1C(=O)O)c1ccccc1F | 20 | 3 | ? | 6 | 0 | 4068
CCOC(=O)CSc1nnc2n(Cc3ccccc3)c(=O)c3c4c(sc3n12)CCC4 | 0 | 0 | 0 | 5 | 52* | 3483
O=C(Nc1ccc(F)cc1)c1sccc1SCc1cccc(C(F)(F)F)c1 | -4 | ? | -14 | 5 | -8 | 26797*
COc1ccc(CC(C(=O)Nc2cc(C)ccc2C)/C(N)=N/O)cc1 (stereo not drawn) | -2 | -1 | -1 | -1 | -1 | 16939*
Cc1cnc(CN(C)C(=O)CC2C(=O)NCCN2CCCc2ccccc2)[nH]1 (stereo not drawn) | -2 | 1 | -14 | -1 | 2 | ?
Cc1cc2oc(=O)cc(Cn3ccnc3)c2cc1C | -3 | -2 | -4 | -5 | 39 | 16965*
O=C(CCn1cnnn1)N1CCCC(Nc2ccc(F)c(F)c2)C1 (stereo not drawn) | 1 | 1 | 1 | -9 | 30 | 5799
Cc1cc(C)c(-c2csc(NC(=O)/C=C/c3cccs3)n2)c(C)c1 | -1 | -1 | -4 | -1 | 53* | 2019
C=C(C)C1CC=C(C)/C(=N/NC(=O)COc2ccccc2Cl)C1 (stereo not drawn) | -2 | -2 | -4 | 7 | 2 | 2943
O=[N+]([O-])c1ccc(C2CCCC/C2=N\OCc2cccc(F)c2)c([N+](=O)[O-])c1 (stereo not drawn) | -4 | ? | -9 | 2 | 6 | 23769*
O=C1N/C(=N\N=C\c2cccnc2)SC1Cc1ccc(SC(F)F)cc1 (stereo not drawn) | . | . | . | -3 | -19 | .
O=[N+]([O-])c1ccn(-c2nc(-c3ccccc3)cc(C(F)(F)F)n2)n1 | -2 | -1 | 0 | -2 | 25 | 5265
Cc1ccc(C(=O)N/C(=C/c2ccc(-c3cc(C(F)(F)F)ccc3Cl)o2)C(=O)NCc2cccnc2)cc1 | -5 | 0 | -5 | 3 | 11 | 8011
O=C(NCc1ccccc1F)C1CCN(C(=O)NCc2ccccc2)CC1 | -6 | -2 | -3 | 3 | 17 | 17003*
Cc1ccc(S(=O)(=O)N2CCC(C(=O)OC(C)C(=O)NCc3ccc4c(c3)OCO4)CC2)cc1 (stereo not drawn) | -1 | ? | -3 | -3 | 17 | 23314*
O=C(NC1CCOC1)c1cc(COc2cccc(C(F)(F)F)c2)on1 (stereo not drawn) | 0 | -2 | 0 | -2 | 51* | 5664
O=C(c1ccc(CNS(=O)(=O)c2cccc(C(F)(F)F)c2)cc1)N1CCOCC1 | -2 | ? | 1 | -5 | 6 | 22700*
CCOc1cc(NC(=O)c2ccccn2)c(OCC)cc1NC(=O)c1ccccc1 | 1 | 0 | -3 | -1 | -14 | 4637
N#CC1=C(N)SC(N)=C(C#N)C1C1C=CCCC1 (stereo not drawn) | -2 | 2 | 3 | -3 | 26 | 19353*
COc1ccccc1C1C=C(c2ccccc2)Nc2nnnn21 (stereo not drawn) | 2 | ? | 0 | 2 | -5 | 20241*
Cc1ccc(C(=O)CSc2nsc(C)c2C#N)cc1 | 0 | 1 | 6 | 4 | -9 | 2994
CCCSc1nc2c(c(=O)[nH]c(=O)n2C)n1Cc1ccc(C)cc1 | -2 | 1 | 1 | 3 | -6 | 21791*
O=C(Cn1nnc2ccccc21)c1ccc([N+](=O)[O-])cc1 | -12 | 0 | 3 | 5 | 3 | 3600
O=C1NC(c2ccco2)Nc2sc3c(c21)CCN(Cc1ccccc1)C3 (stereo not drawn) | -26 | 6 | -39 | -1 | -6 | 5542
